In the library only some 3.2% were active in any assay of this set; here they are far more common.
bovine MsrA act: activators of bovine methionine sulfoxide reductase A. purified bovine MsrA, absorbance read-out. activation, % at 10.6 µM. 360,000 compounds, 0.3% hits. AID 602163; in the data active = activation above about 7.5%
rCAG binder: r(CAG) repeat RNA binding; 370,000 compounds, 1.3% hits; AID 651821; TO-PRO-1 dye displacement fluorescence; inhibition, % at 3 µM;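 active = inhibition above the plate cutoff, the mean of all test compounds on that plate plus 3 SD, cut at about 35% in these data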;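 also: higher means more dye released from RNA so lower well fluorescence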
NadD inh: NadD (S. aureus) enzyme inhibition | purified NadD enzyme, colorimetric absorbance read-out | inhibition, % at 20 µM | 360,000 compounds, 0.78% hits; in the data active = inhibition above about 26%
Pemphigus Ab inh: inhibitors of pemphigus antibody binding to human desmoglein-3 | P32926 | DSG3-coupled beads, scFv-anti-DSG3-GFP binding, flow cytometry; active compounds read low | binding (percent of control), % at 10 µM | 310,000 compounds, 0.48% hits | AID 588358;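 active = binding more than 3 SD below its plate's average and above zero; inconclusive = below that plate limit but binding exactly zero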;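 also: hits lower antibody fragment binding to DSG3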
MsrA inh: bovine MsrA inhibition | purified bovine MsrA, absorbance read-out | inhibition, % at 15.5 µM | 360,000 compounds, 0.75% hits | AID 651718
DAGLB inhibitor: blocks human DAGLB lipase activity. Q8NCG7. HEK293T DAGLB membrane lysate, EnzChek fluorogenic substrate. inhibition, % at 5.17 µM. 340,000 compounds, 0.059% hits. AID 504411; in the data active = inhibition above about 34%
Target sequence (Q8NCG7 whole entry, looked up): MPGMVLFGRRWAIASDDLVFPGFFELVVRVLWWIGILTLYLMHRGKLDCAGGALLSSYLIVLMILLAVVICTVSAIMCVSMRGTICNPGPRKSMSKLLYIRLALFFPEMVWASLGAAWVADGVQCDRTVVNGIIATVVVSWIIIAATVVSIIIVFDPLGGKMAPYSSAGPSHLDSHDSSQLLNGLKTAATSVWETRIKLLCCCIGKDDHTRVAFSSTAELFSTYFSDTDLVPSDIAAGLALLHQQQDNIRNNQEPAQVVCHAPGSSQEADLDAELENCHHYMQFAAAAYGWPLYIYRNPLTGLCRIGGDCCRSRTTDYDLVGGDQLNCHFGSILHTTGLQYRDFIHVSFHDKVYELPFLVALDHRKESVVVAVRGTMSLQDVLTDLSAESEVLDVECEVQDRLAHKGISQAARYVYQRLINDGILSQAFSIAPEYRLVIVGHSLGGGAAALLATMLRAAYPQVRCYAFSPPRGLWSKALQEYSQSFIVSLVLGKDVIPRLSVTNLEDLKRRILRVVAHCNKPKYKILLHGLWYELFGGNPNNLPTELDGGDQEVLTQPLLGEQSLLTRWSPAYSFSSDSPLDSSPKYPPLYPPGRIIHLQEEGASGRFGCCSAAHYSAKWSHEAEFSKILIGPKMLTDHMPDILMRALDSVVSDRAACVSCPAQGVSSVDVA
MsrA conf: bovine MsrA inhibition, confirmed; purified bovine MsrA, absorbance read-out; inhibition, % at 15.5 µM; shares compounds with MsrA inh; 2,300 compounds, 41% hits;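 also: coupled to thioredoxin reductase with NADPH and selenocystamine and DMSO as substrate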
Hits are given with their value; - = inactive; ? = inconclusive; . = not tested or not shown. Rule as the data show it, unless noted: active = inhibition above about 4.5%; inactive = the rest.

SMILES	bovine MsrA act	rCAG binder	NadD inh	Pemphigus Ab inh	MsrA inh	DAGLB inhibitor	MsrA conf
COc1cccc(/C=C2\CC3(OC(=O)c4ccc(Cl)cc4)CCCN2C3)c1 (stereo unspecified)	.	-	.	.	.	.	.
Cc1ccc(C)c(Nc2c([N+](=O)[O-])cc(C(=O)N3CC(=O)Nc4ccccc43)cc2[N+](=O)[O-])c1	-	-	-	-	12.0	-	9.9
Cc1csc(Nc2nc(N)c(C(=O)Nc3ccccc3)o2)n1	-	-	-	-	5.7	-	5.0
O=C1/C(=C/c2ccc(Br)cc2)Oc2cc(O)ccc21	-	-	-	-	-	-	.
CN(C)CCNC(=O)C1(C)Cc2c(-c3cccc(C(F)(F)F)c3)ccnc2O1 (stereo unspecified)	-	-	-	.	-	.	.
CCOC(=O)CN1N=C(/C=C/c2ccc(OCC)cc2)CCC1=O	-	-	-	-	7.2	-	-
CCOC(=O)c1sc2nc3c(cc2c1N)C(=O)CC(C)(C)C3	-	-	-	-	-	-	.
Cc1ccc2nc(-c3ccc(NC(=O)CN4C(=O)NC(C)(c5ccc(OC(F)F)cc5)C4=O)cc3)sc2c1 (stereo unspecified)	-	-	-	-	4.7	-	-
Cc1cccc(Cn2cc(COC(=O)NCC(C)C)nn2)c1	.	-	.	.	.	.	.
CC1Cc2ccccc2N1C(=O)c1cnc2sccn2c1=O (stereo unspecified)	-	-	-	-	5.4	-	-
COc1ccccc1-n1c(SCC(=O)NC(C)(C)C)nc(O)cc1=O	-	-	-	-	-	-	.
CCOc1ccc(-n2c(SCc3nc4ccccc4[nH]3)nnc2-c2cccc(Cl)c2)cc1	.	-	.	.	.	.	.
Cc1cc(C)nc(Nc2ncc(O)n2-c2ccc(C)c(C)c2)n1	-	-	-	-	8.0	-	6.6
O=C1c2cccc3c([N+](=O)[O-])ccc(c23)C(=O)N1c1ccccn1	-	-	-	-	9.2	-	6.0
CC(C)C(=O)Nc1c2c(nn1-c1ccc(F)cc1)CS(=O)(=O)C2	-	-	-	-	-	-	.
CCOc1ccc(S(=O)(=O)Nc2ccccc2C(=O)Nc2ccccc2N2CCOCC2)cc1	-	-	-	-	-	-	.
CCC(C(N)=O)N1C(=O)C2C3CCC(C3)C2C1=O (stereo unspecified)	-	-	-	-	-	-	.
O=C(NCc1ccccc1)C1(C(=O)C2CC2)CC(c2ccccn2)=NO1 (stereo unspecified)	.	-	.	.	.	.	.
COc1ccc(C(c2nnnn2C2CCCCC2)N2CCN(C/C=C/c3ccccc3)CC2)cc1 (stereo unspecified)	-	-	-	.	-	.	.
Cn1c(=O)ccc2ccccc21	-	-	-	.	-	.	.
Cc1cccc(Nc2c([N+](=O)[O-])cc(C(=O)N3CC(=O)Nc4ccccc43)cc2[N+](=O)[O-])c1	-	-	-	-	4.7	-	-
Cc1nc2ccccn2c(=O)c1NC(=O)c1cccc2ccccc12	-	-	-	-	-	-	.
O=C(COC(=O)c1ccc(Sc2ncn[nH]2)c([N+](=O)[O-])c1)Nc1ccc(Cl)cc1	.	-	.	.	.	.	.
NC(=O)COC(=O)c1cc(=O)[nH]c2ccc(S(=O)(=O)Nc3ccc(F)cc3)cc12	-	-	-	-	-	-	.
CCOC(=O)c1cccc(-n2cccc2/C=C2\NC(=O)N(CC(=O)O)C2=O)c1	-	-	-	-	5.0	-	-
SMILES	bovine MsrA act	rCAG binder	NadD inh	Pemphigus Ab inh	MsrA inh	DAGLB inhibitor	MsrA conf
CN(CCO)c1cccc2c1S(=O)(=O)N(Cc1cn(Cc3ccc(Cl)cc3)nn1)Cc1ccccc1O2	.	-	.	.	.	.	.
N#Cc1c(SCc2ccccc2)nc(N2CCOCC2)c2c1CCCC2	-	-	-	.	14	-	10
O=C(COC(=O)c1cc(S(=O)(=O)NCc2ccccc2)ccc1O)c1cc2ccccc2o1	-	-	-	-	4.8	-	-
O=S1(=O)c2ccc(Br)cc2OC[C@@H](Cc2ccccc2)N1Cc1cn(Cc2ccccc2)nn1	.	-	.	.	.	.	.
COCC(C)n1c(C)cc(C(=O)Cn2nc(C(=O)O)c3ccccc3c2=O)c1C (stereo unspecified)	-	-	-	-	-	-	.
O=C(Nc1ccc2c(c1)OCO2)c1c(Cl)nc2sccn12	-	-	-	-	10	-	-
CC(=O)c1c(C(=O)O)c2ccccc2[nH]c1=O	-	-	-	-	5.1	-	-
CCNC(=O)C1CCCN(C(=O)c2ccccc2OC(F)(F)F)CC1 (stereo unspecified)	-	-	-	.	-	.	.
C/C(=N\Nc1ccc(Cl)c(C(=O)O)c1)c1cc2ccccc2o1	-	-	-	-	5.4	-	5.8
Cc1nc2ccccn2c(=O)c1NC(=O)c1ccco1	-	-	-	-	4.8	-	-
COc1cc(C)ccc1S(=O)(=O)NC(=O)C1(C)CCN1C(=O)COc1ccc(Cl)cc1 (stereo unspecified)	-	-	-	.	-	.	.
O=C(O)c1ccccc1C(=O)Nc1ccc(Nc2ccc([N+](=O)[O-])cc2[N+](=O)[O-])cc1	-	-	-	-	5.1	-	-
Cn1cc(C(=O)N/N=C/C(Br)=C/c2ccccc2)ccc1=O	-	-	-	-	6.7	-	5.7
Cn1c(-c2ccccc2)c(Sc2ccccc2)c2cc(-c3ccc4cc[nH]c4c3)ccc21	-	-	-	.	-	.	.
N#C/C(=C\Nc1ccccc1O)c1nc2ccccc2o1	-	-	-	-	9.7	-	7.7
COC(=O)C(Cc1ccccc1)NC(=O)C(N)CC(=O)O (stereo unspecified)	.	-	.	.	.	.	.
CC(=O)c1cnc2sccn2c1=O	-	-	-	-	6.2	-	-
Oc1oc(-c2ccccc2)nc1C=NCc1ccncc1	-	-	-	-	5.9	-	-
O=C1N/C(=N/O)S/C1=C\c1ccccc1-n1cccn1	-	-	-	-	4.7	-	-
Cc1ccc(C(=O)C2=C(O)C(=O)N(CCCN3CCOCC3)C23C(=O)N(C)c2ccccc23)o1 (stereo unspecified)	-	-	-	-	10.2	-	6.2
Cc1ccc(N2C(=O)c3ccccc3C2C(=O)c2ccc(O)cc2O)cc1 (stereo unspecified)	-	-	-	-	6.2	-	6.0
CCOc1c(Cl)cc(CNc2ccc(S(N)(=O)=O)cc2)cc1OC	-	-	-	-	-	-	.
Nc1ccc(C=Cc2ccc(N)cc2)cc1	-	-	-	.	5.2	.	-
NC1=NC(=O)/C(=C/c2cccs2)S1	-	-	-	.	6.2	-	-
COCCn1c(C)cc(C(=O)COc2nc3ccccc3nc2C)c1C	-	-	-	.	4.8	-	-
CC(=O)Nc1c(-c2cc(=O)oc3cc(C)ccc23)oc2ccccc12	-	-	-	-	4.9	-	-
CC1=CC(=C(C#N)C#N)C=C(C)N1CCN1CCNCC1	-	-	-	-	6.5	-	7.9
NCC(=O)Nc1ccc(Cl)cc1C(=O)c1ccc[nH]1	-	-	-	-	5.0	-	-
CCCCSc1nc2sc3c(c2c(=O)n1-c1ccccc1)CCN(C)C3	-	-	-	-	5.4	-	-
Cc1cc(=O)oc(C)c1C(=O)NCCNC(=O)c1c(C)cc(=O)oc1C	-	-	-	-	-	-	.
